Experimental findings from ChEMBL document CHEMBL1961873, “Compounds: GSK PKIS; Assays: Nanosyn kinase panel” (2012) are described below.

A word on the inhibition: it is the drop in the measured response relative to a control, in per cent.

For assay [1], the target named is Serine/threonine-protein kinase pim-2 (Homo sapiens) (UniProt Q9P1W9). The note with it: at 1 µM.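 Note: each value is a mean of the inhibition measurements against the kinase.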
The target in assay [2] is Serine/threonine-protein kinase pim-3 (Homo sapiens) (UniProt Q86V86). The note with it: at 0.1 µM.
For assay [3] the target is unchanged. The note with it: at 1 µM.
Assay [4] addresses T1, MAP kinase-activated protein kinase 5 (Homo sapiens) (UniProt Q8IW41).
T1 sequence (whole entry): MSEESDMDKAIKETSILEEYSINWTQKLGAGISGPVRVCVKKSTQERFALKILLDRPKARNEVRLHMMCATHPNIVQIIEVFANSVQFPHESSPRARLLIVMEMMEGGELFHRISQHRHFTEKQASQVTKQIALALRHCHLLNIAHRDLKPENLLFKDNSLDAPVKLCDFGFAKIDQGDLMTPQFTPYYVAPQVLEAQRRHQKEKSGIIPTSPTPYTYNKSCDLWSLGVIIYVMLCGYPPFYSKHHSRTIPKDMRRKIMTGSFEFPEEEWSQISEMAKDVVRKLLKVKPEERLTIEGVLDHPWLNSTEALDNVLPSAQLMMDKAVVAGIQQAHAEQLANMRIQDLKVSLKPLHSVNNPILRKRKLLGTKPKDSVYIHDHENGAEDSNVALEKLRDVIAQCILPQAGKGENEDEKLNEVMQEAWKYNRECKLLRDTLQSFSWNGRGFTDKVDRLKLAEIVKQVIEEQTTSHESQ
As to conditions: at 0.1 µM.

For assay [5], the target named is T1, MAP kinase-activated protein kinase 5 (Homo sapiens). The note with it: at 1 µM.
Assay [6] has as its target Serine/threonine-protein kinase SIK1 (Homo sapiens) (UniProt P57059). As to conditions: at 0.1 µM.
Assay [7] shares this target. The note with it: at 1 µM.
Assay [8] concerns the target Serine/threonine-protein kinase SIK2 (Homo sapiens) (UniProt Q9H0K1). The note with it: at 0.1 µM.
Assay [9] has the same target. As to conditions: at 1 µM.
In assay [10] the target is T2, Serine/threonine-protein kinase TBK1 (Homo sapiens) (UniProt Q9UHD2).
T2 sequence (whole entry): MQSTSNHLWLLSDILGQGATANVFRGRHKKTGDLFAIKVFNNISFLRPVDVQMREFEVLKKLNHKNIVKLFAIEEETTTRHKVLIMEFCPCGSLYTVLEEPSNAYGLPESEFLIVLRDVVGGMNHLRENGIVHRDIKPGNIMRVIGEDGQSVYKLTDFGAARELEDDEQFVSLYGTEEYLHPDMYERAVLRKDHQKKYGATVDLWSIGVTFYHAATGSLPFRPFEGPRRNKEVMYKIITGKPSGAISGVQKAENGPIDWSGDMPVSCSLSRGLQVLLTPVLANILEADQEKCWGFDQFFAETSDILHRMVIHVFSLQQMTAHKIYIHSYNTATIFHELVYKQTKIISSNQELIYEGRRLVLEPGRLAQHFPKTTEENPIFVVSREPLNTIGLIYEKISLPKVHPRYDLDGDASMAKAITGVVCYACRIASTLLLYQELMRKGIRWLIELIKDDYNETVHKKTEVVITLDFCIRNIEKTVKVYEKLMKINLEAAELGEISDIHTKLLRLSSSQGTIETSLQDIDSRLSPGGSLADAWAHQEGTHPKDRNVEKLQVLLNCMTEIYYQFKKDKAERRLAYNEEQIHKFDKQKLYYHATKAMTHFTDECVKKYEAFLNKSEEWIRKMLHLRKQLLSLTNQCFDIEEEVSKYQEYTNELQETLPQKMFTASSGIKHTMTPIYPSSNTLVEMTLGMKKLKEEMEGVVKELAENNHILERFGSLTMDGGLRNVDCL
As to conditions: at 0.1 µM.

Assay [11] deals with T2, Serine/threonine-protein kinase TBK1 (Homo sapiens). As to conditions: at 1 µM.
Assay [12] concerns the target T3, Testis-specific serine/threonine-protein kinase 1 (Homo sapiens) (UniProt Q9BXA7).
T3 sequence (whole entry): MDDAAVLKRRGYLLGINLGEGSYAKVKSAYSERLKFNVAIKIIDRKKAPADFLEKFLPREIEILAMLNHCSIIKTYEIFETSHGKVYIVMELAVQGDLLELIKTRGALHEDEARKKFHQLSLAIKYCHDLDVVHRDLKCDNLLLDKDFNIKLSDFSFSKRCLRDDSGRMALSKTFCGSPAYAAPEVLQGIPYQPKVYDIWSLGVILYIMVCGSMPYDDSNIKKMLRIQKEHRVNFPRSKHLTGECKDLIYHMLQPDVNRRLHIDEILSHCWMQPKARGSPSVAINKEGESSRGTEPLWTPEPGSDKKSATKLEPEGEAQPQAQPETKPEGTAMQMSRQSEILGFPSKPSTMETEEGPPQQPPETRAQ
The note with it: at 0.1 µM.

The target of assay [13] is T3, Testis-specific serine/threonine-protein kinase 1 (Homo sapiens). The note with it: at 1 µM.
In assay [14] the target is T4, Testis-specific serine/threonine-protein kinase 2 (Homo sapiens) (UniProt Q96PF2).
T4 sequence (whole entry): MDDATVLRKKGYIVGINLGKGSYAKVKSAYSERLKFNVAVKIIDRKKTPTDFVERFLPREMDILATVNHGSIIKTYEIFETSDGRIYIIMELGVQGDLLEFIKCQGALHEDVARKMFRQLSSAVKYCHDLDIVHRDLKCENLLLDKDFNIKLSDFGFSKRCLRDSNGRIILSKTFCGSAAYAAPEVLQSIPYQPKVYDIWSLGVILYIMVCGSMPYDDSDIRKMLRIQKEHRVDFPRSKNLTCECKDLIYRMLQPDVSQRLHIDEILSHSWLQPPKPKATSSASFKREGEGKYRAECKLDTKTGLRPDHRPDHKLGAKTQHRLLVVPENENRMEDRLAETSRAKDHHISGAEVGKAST
As to conditions: at 0.1 µM.

Assay [15] has as its target T4, Testis-specific serine/threonine-protein kinase 2 (Homo sapiens). The note with it: at 1 µM.
For assay [16], the target named is Casein kinase I isoform alpha (Homo sapiens) (UniProt P48729). The note with it: at 0.1 µM.
Assay [17] shares this target. The note with it: at 1 µM.
Assay [18] has as its target Casein kinase I isoform gamma-1 (Homo sapiens) (UniProt Q9HCP0). The note with it: at 0.1 µM.
Assay [19] shares this target. As to conditions: at 1 µM.
The target of assay [20] is Casein kinase I isoform gamma-2 (Homo sapiens) (UniProt P78368). The note with it: at 0.1 µM.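 Note: values are mean inhibition figures reported as part of the GSK PKIS dataset.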

Molecules are shown by their SMILES.

Sequence of Serine/threonine-protein kinase SIK1 (Homo sapiens) (P57059 whole entry): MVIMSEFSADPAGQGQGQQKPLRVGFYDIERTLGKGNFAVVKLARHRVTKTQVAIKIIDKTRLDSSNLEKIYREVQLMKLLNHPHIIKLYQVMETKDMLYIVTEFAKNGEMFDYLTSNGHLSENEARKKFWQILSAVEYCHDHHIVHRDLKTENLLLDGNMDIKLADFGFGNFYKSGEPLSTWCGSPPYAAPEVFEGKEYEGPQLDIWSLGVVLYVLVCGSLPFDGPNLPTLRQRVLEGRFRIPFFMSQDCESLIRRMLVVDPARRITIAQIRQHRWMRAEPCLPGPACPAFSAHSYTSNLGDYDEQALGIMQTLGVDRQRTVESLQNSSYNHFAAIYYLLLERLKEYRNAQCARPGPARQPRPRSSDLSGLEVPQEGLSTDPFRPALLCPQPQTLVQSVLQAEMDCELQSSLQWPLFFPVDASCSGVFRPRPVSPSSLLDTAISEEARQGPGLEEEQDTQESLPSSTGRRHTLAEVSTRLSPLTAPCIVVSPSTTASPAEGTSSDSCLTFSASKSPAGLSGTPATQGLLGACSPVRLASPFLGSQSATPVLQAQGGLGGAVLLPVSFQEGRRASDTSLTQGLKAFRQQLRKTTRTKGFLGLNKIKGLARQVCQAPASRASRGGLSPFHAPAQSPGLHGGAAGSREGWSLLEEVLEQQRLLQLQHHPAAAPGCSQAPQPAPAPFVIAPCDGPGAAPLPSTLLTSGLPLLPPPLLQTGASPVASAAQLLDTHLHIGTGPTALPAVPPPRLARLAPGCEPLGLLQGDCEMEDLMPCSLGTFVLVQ
Sequence of Serine/threonine-protein kinase pim-2 (Homo sapiens) (Q9P1W9 whole entry, looked up): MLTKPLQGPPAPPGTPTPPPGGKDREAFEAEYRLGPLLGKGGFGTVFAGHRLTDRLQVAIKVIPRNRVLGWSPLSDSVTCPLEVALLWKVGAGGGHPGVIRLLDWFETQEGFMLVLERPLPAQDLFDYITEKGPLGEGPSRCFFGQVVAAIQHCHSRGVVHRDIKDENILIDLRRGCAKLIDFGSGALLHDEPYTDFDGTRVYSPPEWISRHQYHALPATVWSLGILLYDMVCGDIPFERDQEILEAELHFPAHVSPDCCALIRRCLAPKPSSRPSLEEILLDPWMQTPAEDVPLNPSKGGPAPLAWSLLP
Sequence of Casein kinase I isoform gamma-2 (Homo sapiens) (P78368 whole entry, looked up, canonical isoform): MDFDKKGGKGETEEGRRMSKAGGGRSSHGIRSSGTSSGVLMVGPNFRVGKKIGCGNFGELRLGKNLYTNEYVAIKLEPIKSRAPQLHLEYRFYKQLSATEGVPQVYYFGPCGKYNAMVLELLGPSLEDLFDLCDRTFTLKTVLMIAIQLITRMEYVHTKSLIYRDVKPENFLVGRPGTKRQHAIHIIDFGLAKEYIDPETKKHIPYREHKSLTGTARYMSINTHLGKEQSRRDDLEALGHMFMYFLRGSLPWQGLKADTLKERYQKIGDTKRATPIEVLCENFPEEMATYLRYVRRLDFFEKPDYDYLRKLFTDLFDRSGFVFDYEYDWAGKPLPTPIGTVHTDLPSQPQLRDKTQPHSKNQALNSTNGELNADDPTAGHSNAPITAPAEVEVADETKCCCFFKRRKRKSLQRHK
Sequence of Casein kinase I isoform alpha (Homo sapiens) (P48729 2-337 limits assumed): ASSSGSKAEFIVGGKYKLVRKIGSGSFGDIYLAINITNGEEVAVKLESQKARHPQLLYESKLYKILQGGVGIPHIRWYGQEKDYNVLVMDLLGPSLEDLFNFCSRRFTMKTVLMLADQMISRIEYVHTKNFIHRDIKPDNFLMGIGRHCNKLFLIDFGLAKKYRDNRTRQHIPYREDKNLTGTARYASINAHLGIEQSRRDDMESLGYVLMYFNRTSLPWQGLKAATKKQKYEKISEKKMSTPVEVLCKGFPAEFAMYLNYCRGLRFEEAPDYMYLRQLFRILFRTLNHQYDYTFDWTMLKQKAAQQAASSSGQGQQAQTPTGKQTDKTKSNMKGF
Sequence of Serine/threonine-protein kinase SIK2 (Homo sapiens) (Q9H0K1 whole entry, looked up): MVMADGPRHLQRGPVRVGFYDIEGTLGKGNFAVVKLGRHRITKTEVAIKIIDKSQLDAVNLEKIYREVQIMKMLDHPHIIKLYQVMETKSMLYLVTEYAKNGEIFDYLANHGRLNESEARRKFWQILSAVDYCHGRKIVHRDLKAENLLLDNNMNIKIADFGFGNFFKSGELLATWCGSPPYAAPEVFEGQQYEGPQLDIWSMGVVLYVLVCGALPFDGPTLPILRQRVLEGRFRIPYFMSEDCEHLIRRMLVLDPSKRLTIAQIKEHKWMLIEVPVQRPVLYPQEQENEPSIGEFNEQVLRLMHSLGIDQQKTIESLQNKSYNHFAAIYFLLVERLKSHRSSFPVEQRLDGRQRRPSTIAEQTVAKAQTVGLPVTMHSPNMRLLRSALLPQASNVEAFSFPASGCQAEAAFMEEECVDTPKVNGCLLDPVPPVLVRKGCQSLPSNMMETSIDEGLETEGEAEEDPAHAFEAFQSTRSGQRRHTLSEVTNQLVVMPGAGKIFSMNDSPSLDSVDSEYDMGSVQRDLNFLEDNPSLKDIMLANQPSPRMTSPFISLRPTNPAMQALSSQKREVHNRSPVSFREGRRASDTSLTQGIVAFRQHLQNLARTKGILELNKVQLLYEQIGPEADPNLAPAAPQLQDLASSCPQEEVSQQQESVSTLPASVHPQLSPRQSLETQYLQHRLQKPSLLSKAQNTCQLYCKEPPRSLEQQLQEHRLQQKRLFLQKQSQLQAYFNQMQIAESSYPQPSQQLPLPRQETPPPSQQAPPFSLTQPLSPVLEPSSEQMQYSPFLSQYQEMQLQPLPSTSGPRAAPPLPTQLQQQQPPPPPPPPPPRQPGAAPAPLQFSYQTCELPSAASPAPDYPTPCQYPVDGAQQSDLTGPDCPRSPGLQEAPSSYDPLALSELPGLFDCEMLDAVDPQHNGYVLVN
Sequence of Casein kinase I isoform gamma-1 (Homo sapiens) (Q9HCP0 whole entry, looked up, canonical isoform): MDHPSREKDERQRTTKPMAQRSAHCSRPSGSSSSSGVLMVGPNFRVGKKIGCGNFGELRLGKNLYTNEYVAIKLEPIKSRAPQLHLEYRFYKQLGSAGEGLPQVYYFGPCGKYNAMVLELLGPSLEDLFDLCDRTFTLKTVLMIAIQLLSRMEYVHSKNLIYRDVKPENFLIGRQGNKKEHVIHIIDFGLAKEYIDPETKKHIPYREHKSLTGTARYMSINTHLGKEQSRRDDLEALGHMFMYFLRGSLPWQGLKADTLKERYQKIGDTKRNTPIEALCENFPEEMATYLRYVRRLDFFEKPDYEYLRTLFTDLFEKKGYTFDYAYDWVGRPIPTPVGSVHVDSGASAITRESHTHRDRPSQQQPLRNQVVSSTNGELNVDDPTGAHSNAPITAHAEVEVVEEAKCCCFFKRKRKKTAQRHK

As for `CS(=O)(=O)CCNCc1cc(-c2cc3c(Nc4ccc(OCc5cccc(F)c5)c(Cl)c4)ncnc3s2)cs1`, the inhibition is -0.99% in assay [1]; 0.08% in [2]; 2.3% in assay [3]; 2.2% in assay [4]; 1.6% in assay [5]; 7.53% in assay [6]. Besides, the inhibition in assay [7] is 7.6%; in assay [8] it was 7.98%; in assay [9] it was 0.61%; in assay [10], 5.03%; in assay [11], 4.88%; in [12], 4.02%. The inhibition in assay [13] stood at 4.37%; in [14], 2.22%; in [15], 2.42%; in assay [16] it was 6.3%; in [17] it was 8.73%; in [18] it was 3.81%. Besides, the results for the inhibition in assay [19] and in assay [20] were 4.73% and 3.23%, respectively.

`NC(=O)c1ccc(Oc2nccc(-c3c(-c4ccc(F)cc4)ncn3C3CCNCC3)n2)cc1`: the inhibition in [1] is -0.49%; in [2], 0.26%; in assay [3], 1.82%; in assay [4], 3.51%; in assay [5] it was 2.54%; in assay [6] it was 4.73%. Further, the inhibition in assay [7] was 11.3%; in assay [8], 7.22%; in assay [9], 3.63%; in assay [10] it was 3.9%; in assay [11], 4.3%; in [12], 4.45%. Also, the inhibition is 5.29% in assay [13]; 2.52% in assay [14]; 2.46% in assay [15]; 5.63% in assay [16]; 30.3% in assay [17]; 5.2% in [18]. The inhibition in assay [19] was 9.98%; in [20], 5.16%.

As for `O=C1Nc2ccc(I)cc2C1=Cc1cc(Br)c(O)c(Br)c1`, the inhibition in assay [1] was found to be 18.2%; in assay [2], 1.85%; in assay [3], 17.7%; in assay [4] it was 1.19%; in assay [5] it was 1.78%; in assay [6] it was 8.91%. Moreover, the inhibition in assay [7] is 9.38%; in assay [8], 4.92%; in assay [9], 9.04%; in assay [10], 3.66%; in [11] it was 2.5%; in [12], 4.56%. Also, the inhibition was found to be 5.45% in assay [13]; 2.33% in assay [14]; 2.81% in assay [15]; 5.08% in assay [16]; 6.76% in assay [17]; 3.7% in assay [18]. Besides, the inhibition in assay [19] amounted to 5.38%; in assay [20], 3.7%.

Turning to `CCc1nccc2c1nc(-c1nonc1N)n2CC`, the inhibition in assay [1] was 1.27%; in assay [2] it was -0.38%; in assay [3], -2.26%; in assay [4] it was -0.45%; in assay [5] it was -1.56%; in assay [6], 0.62%. For the same molecule, the inhibition in [7] is 4.31%; in assay [8], -4.39%; in assay [9], 6.79%; in [10], 1.12%; in assay [11], 6.1%; in [12] it was 0.58%. In addition, the inhibition is 0.27% in assay [13]; -0.65% in assay [14]; -0.91% in [15]; 3.39% in assay [16]; 3.67% in assay [17]; 0.76% in assay [18]. Moreover, the inhibition in assay [19] is 2.98%; in assay [20], 0.48%.

For `Nc1nccc(-c2c(-c3ccc(F)cc3)ncn2C2CCC(O)CC2)n1` (stereo not given), the inhibition in assay [1] is 0.53%; in [2], 0.04%; in assay [3] it was 0.35%; in assay [4], -0.92%; in [5] it was -0.32%; in assay [6], 0.06%. The inhibition is 4.75% in assay [7]; -0.25% in assay [8]; 28.6% in assay [9]; 5.52% in [10]; 1.41% in [11]; -2.82% in assay [12]. The inhibition in assay [13] is -1.96%; in [14], -1.46%; in [15] it was -0.41%; in assay [16] it was 62.4%; in [17] it was 90.1%; in assay [18], -1.19%. In addition, the inhibition is 5.79% in [19] and -1.13% in assay [20].

Turning to `O=C(Nc1n[nH]c2cc(-c3cc(F)ccc3F)ccc12)C1CC1`, the inhibition in assay [1] was -0.55%; in assay [2], -2.08%; in assay [3] it was -1.66%; in [4], 0.74%; in assay [5] it was 0.41%; in assay [6], 5.25%. The inhibition is 11.2% in [7]; 10.9% in assay [8]; 21.9% in assay [9]; 3.98% in assay [10]; 5.44% in [11]; 2.75% in [12]. Also, the inhibition in assay [13] worked out at 2.04%; in assay [14], 1.22%; in [15], 0.5%; in assay [16], 0.79%; in assay [17] it was 1.31%; in assay [18], 3.28%. Besides, the figures for the inhibition in assay [19] and in assay [20] were 3.73% and 2.53%, respectively.
